Measurements published in the supplement of paper PMC12669032.

Experiments:
Assay in all cases: growth AUC relative to DMSO control (median of replicates) (fraction); higher = more growth (less inhibition), active = hit call of the paper
Conditions in all cases: 20 µM; 24 h;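 active = AUC reduced over 20% with Padj below 0.05 in at least 2 of 3 replicates; inactive = otherwise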
Akkermansia muciniphila = system: Akkermansia muciniphila
Summary of the method: (§1)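 Gut bacterial monocultures in mGAM were treated with 20 µM compound (1% DMSO) and grown anaerobically at 37 °C in round-bottom 96-well plates from OD600 0.05. OD600 was read hourly for 24 h, with the minimum OD set to 0. Area under the growth curve was normalised to the plate median of solvent-only wells, or to row and column medians on the industrial chemical plate. Each value is the median of three biological replicates, each grown on a separate day.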

Bacteroides caccae = system: Bacteroides caccae
Summary of the method: as §1

Bacteroides clarus = system: Bacteroides clarus
Summary of the method: as §1

Bacteroides dorei = system: Bacteroides dorei
Summary of the method: as §1

Bacteroides stercoris = system: Bacteroides stercoris
Summary of the method: as §1

[1] = system: Bacteroides thetaiotaomicron
Summary of the method: as §1

Bacteroides uniformis = system: Bacteroides uniformis
Summary of the method: as §1

[2] = system: Bifidobacterium longum subsp. longum
Summary of the method: as §1

Clostridium difficile = system: Clostridium difficile
Summary of the method: as §1

Collinsella aerofaciens = system: Collinsella aerofaciens
Summary of the method: as §1

Coprococcus comes = system: Coprococcus comes
Summary of the method: as §1

Escherichia coli ED1a = system: Escherichia coli ED1a
Summary of the method: as §1

Escherichia coli IAI1 = system: Escherichia coli IAI1
Summary of the method: as §1

Eubacterium rectale = system: Eubacterium rectale
Summary of the method: as §1

[3] = system: Fusobacterium nucleatum subsp. animalis
Summary of the method: as §1

Lactobacillus gasseri = system: Lactobacillus gasseri
Summary of the method: as §1

Lactobacillus paracasei = system: Lactobacillus paracasei
Summary of the method: as §1

Odoribacter splanchnicus = system: Odoribacter splanchnicus
Summary of the method: as §1

[4] = system: Parabacteroides distasonis
Summary of the method: as §1

Parabacteroides merdae = system: Parabacteroides merdae
Summary of the method: as §1

Measured: growth AUC

Clc1nc(Cl)nc(Nc2ccccc2Cl)n1
inactive: Akkermansia muciniphila 1.04 | Bacteroides caccae 1.02 | Bacteroides clarus 0.962 | Bacteroides dorei 1.02 | Bacteroides stercoris 1.07 | [1] 0.995 | Bacteroides uniformis 0.997 | [2] 1.01 | Clostridium difficile 1.03 | Collinsella aerofaciens 1.01 | Coprococcus comes 1.03 | Escherichia coli ED1a 1.01 | Escherichia coli IAI1 0.998 | Eubacterium rectale 0.859 | [3] 1.02 | Lactobacillus gasseri 0.991 | Lactobacillus paracasei 1.01 | Odoribacter splanchnicus 1.08 | [4] 1.04 | Parabacteroides merdae 0.969

CCCN(CCCl)c1c([N+](=O)[O-])cc(C(F)(F)F)cc1[N+](=O)[O-]
inactive: Akkermansia muciniphila 1.01 | Bacteroides caccae 0.977 | Bacteroides clarus 0.95 | Bacteroides dorei 0.94 | Bacteroides stercoris 0.93 | [1] 0.918 | Bacteroides uniformis 0.927 | [2] 1.07 | Clostridium difficile 0.995 | Collinsella aerofaciens 0.961 | Coprococcus comes 0.914 | Escherichia coli ED1a 0.983 | Escherichia coli IAI1 0.987 | Eubacterium rectale 0.942 | [3] 1.05 | Lactobacillus gasseri 0.875 | Lactobacillus paracasei 1.06 | Odoribacter splanchnicus 1.13 | [4] 0.962 | Parabacteroides merdae 0.955

COc1cc(OC)nc(NC(=O)[N-]S(=O)(=O)c2ncccc2OCC(F)(F)F)n1.[Na+]
inactive: Akkermansia muciniphila 1.07 | Bacteroides caccae 0.973 | Bacteroides clarus 0.982 | Bacteroides dorei 0.995 | Bacteroides stercoris 0.888 | Bacteroides uniformis 1.02 | [2] 1.07 | Clostridium difficile 1 | Collinsella aerofaciens 1 | Coprococcus comes 0.957 | Escherichia coli ED1a 0.993 | Escherichia coli IAI1 0.982 | Eubacterium rectale 1.04 | [3] 1.08 | Lactobacillus gasseri 0.9 | Lactobacillus paracasei 1.04 | Odoribacter splanchnicus 0.932 | [4] 1.03 | Parabacteroides merdae 0.974
active: [1] 0.77

O=C(O)C(F)(F)C(F)(F)C(F)(F)C(F)(F)C(F)(F)C(F)(F)C(F)(F)C(F)(F)F
inactive: Akkermansia muciniphila 1.01 | Bacteroides caccae 1 | Bacteroides clarus 1.02 | Bacteroides dorei 1.03 | Bacteroides stercoris 1.08 | [1] 1.07 | Bacteroides uniformis 1.02 | [2] 1.03 | Clostridium difficile 0.997 | Collinsella aerofaciens 0.997 | Coprococcus comes 1.01 | Escherichia coli ED1a 1.01 | Escherichia coli IAI1 1.01 | Eubacterium rectale 0.99 | [3] 1 | Lactobacillus gasseri 1 | Lactobacillus paracasei 1.03 | Odoribacter splanchnicus 1.07 | [4] 1.18 | Parabacteroides merdae 1.01

CCNc1nc(NC(C)(C)C)nc(SC)n1
inactive: Akkermansia muciniphila 1.02 | Bacteroides caccae 0.947 | Bacteroides clarus 0.94 | Bacteroides dorei 0.871 | Bacteroides stercoris 1.07 | [1] 0.728 | Bacteroides uniformis 0.905 | [2] 0.915 | Clostridium difficile 0.967 | Collinsella aerofaciens 1 | Coprococcus comes 0.969 | Escherichia coli ED1a 0.987 | Escherichia coli IAI1 0.986 | Eubacterium rectale 0.956 | [3] 1.06 | Lactobacillus gasseri 1.1 | Lactobacillus paracasei 1.08 | Odoribacter splanchnicus 0.876 | [4] 0.936 | Parabacteroides merdae 0.947

CCCN(CCC)c1c([N+](=O)[O-])cc(S(C)(=O)=O)cc1[N+](=O)[O-]
inactive: Akkermansia muciniphila 0.897 | Bacteroides caccae 0.942 | Bacteroides clarus 0.963 | Bacteroides dorei 0.937 | Bacteroides stercoris 0.856 | [1] 0.987 | Bacteroides uniformis 0.954 | [2] 0.948 | Clostridium difficile 0.965 | Collinsella aerofaciens 0.914 | Coprococcus comes 1.03 | Escherichia coli ED1a 0.978 | Escherichia coli IAI1 0.962 | Eubacterium rectale 0.974 | [3] 0.948 | Lactobacillus gasseri 0.84 | Lactobacillus paracasei 0.988 | Odoribacter splanchnicus 1.08 | [4] 0.967 | Parabacteroides merdae 0.936

CCc1cc(C)cc(CC)c1-c1c(OC(=O)C(C)(C)C)n2n(c1=O)CCOCC2
inactive: Akkermansia muciniphila 1.01 | Bacteroides caccae 0.906 | Bacteroides clarus 1 | Bacteroides dorei 0.992 | Bacteroides stercoris 1.22 | [1] 1.01 | Bacteroides uniformis 1 | [2] 0.952 | Clostridium difficile 0.944 | Collinsella aerofaciens 1 | Coprococcus comes 0.964 | Escherichia coli ED1a 0.99 | Escherichia coli IAI1 0.976 | Eubacterium rectale 1.14 | [3] 1.1 | Lactobacillus gasseri 0.845 | Lactobacillus paracasei 1.03 | Odoribacter splanchnicus 1.03 | [4] 0.851 | Parabacteroides merdae 1.01

O=C(NC(=O)c1c(F)cccc1F)Nc1cc(Cl)c(OC(F)(F)C(F)F)c(Cl)c1
inactive: Akkermansia muciniphila 1.17 | Bacteroides caccae 1 | Bacteroides clarus 0.954 | Bacteroides dorei 0.967 | Bacteroides stercoris 1.05 | [1] 0.998 | Bacteroides uniformis 0.956 | [2] 0.999 | Clostridium difficile 0.967 | Collinsella aerofaciens 0.994 | Coprococcus comes 0.96 | Escherichia coli ED1a 0.965 | Escherichia coli IAI1 0.982 | Eubacterium rectale 0.892 | [3] 0.877 | Lactobacillus gasseri 0.986 | Lactobacillus paracasei 0.62 | Odoribacter splanchnicus 0.983 | [4] 0.994 | Parabacteroides merdae 0.992

COP(=S)(OC)Oc1ccc([N+](=O)[O-])cc1
inactive: Akkermansia muciniphila 1.18 | Bacteroides caccae 0.898 | Bacteroides clarus 1.03 | Bacteroides dorei 0.888 | Bacteroides stercoris 1.04 | [1] 0.975 | Bacteroides uniformis 0.96 | [2] 1.03 | Clostridium difficile 1.02 | Collinsella aerofaciens 0.955 | Coprococcus comes 0.992 | Escherichia coli ED1a 0.999 | Escherichia coli IAI1 1 | Eubacterium rectale 1.13 | [3] 1.13 | Lactobacillus gasseri 0.915 | Lactobacillus paracasei 0.989 | Odoribacter splanchnicus 0.771 | [4] 0.93 | Parabacteroides merdae 0.964

CCOP(=O)(OCC)OCC
inactive: Akkermansia muciniphila 1.06 | Bacteroides caccae 0.991 | Bacteroides clarus 1.03 | Bacteroides dorei 0.972 | Bacteroides stercoris 1.03 | [1] 1.02 | Bacteroides uniformis 1.03 | [2] 0.971 | Clostridium difficile 0.989 | Collinsella aerofaciens 0.967 | Coprococcus comes 1.01 | Escherichia coli ED1a 1.01 | Escherichia coli IAI1 1.07 | Eubacterium rectale 1.01 | [3] 1.07 | Lactobacillus gasseri 0.931 | Lactobacillus paracasei 0.964 | Odoribacter splanchnicus 1.05 | [4] 1.03 | Parabacteroides merdae 1.05

O=C1c2ccccc2C(=O)N1SC(Cl)(Cl)Cl
inactive: Akkermansia muciniphila 1 | Bacteroides caccae 1.02 | Bacteroides clarus 0.977 | Bacteroides dorei 1.04 | Bacteroides stercoris 0.995 | [1] 0.999 | Bacteroides uniformis 1.05 | [2] 0.988 | Clostridium difficile 1.01 | Collinsella aerofaciens 0.983 | Coprococcus comes 1.01 | Escherichia coli ED1a 0.996 | Escherichia coli IAI1 1.02 | Eubacterium rectale 1.06 | [3] 1.02 | Lactobacillus gasseri 1.01 | Lactobacillus paracasei 0.963 | Odoribacter splanchnicus 1.02 | [4] 1.06 | Parabacteroides merdae 1.05

CC(C)C1(C)N=C(c2nc3ccccc3cc2C(=O)O)NC1=O (stereo not given)
inactive: Akkermansia muciniphila 0.971 | Bacteroides caccae 1.01 | Bacteroides clarus 1.02 | Bacteroides dorei 0.957 | Bacteroides stercoris 1.03 | [1] 0.992 | Bacteroides uniformis 1.01 | [2] 0.967 | Clostridium difficile 0.958 | Collinsella aerofaciens 0.962 | Coprococcus comes 1.01 | Escherichia coli ED1a 0.985 | Escherichia coli IAI1 0.983 | Eubacterium rectale 0.965 | [3] 1.02 | Lactobacillus gasseri 1.03 | Lactobacillus paracasei 0.891 | Odoribacter splanchnicus 0.908 | [4] 0.986 | Parabacteroides merdae 0.997

N#Cc1c[nH]cc1-c1cccc2c1OC(F)(F)O2
inactive: Akkermansia muciniphila 0.837 | Bacteroides caccae 0.959 | Bacteroides clarus 0.918 | Bacteroides dorei 0.953 | Bacteroides stercoris 0.85 | [1] 0.953 | Bacteroides uniformis 0.999 | [2] 0.91 | Clostridium difficile 0.978 | Collinsella aerofaciens 0.992 | Coprococcus comes 1.05 | Escherichia coli ED1a 0.969 | Escherichia coli IAI1 0.978 | Eubacterium rectale 0.857 | [3] 0.888 | Lactobacillus gasseri 0.866 | Lactobacillus paracasei 0.908 | Odoribacter splanchnicus 0.985 | Parabacteroides merdae 0.88
active: [4] 0.759

COc1ncc(F)c2nc(S(=O)(=O)Nc3c(F)cccc3F)nn12
inactive: Akkermansia muciniphila 0.991 | Bacteroides caccae 1.02 | Bacteroides clarus 0.985 | Bacteroides dorei 1.01 | Bacteroides stercoris 1.13 | [1] 0.974 | Bacteroides uniformis 1 | [2] 1.01 | Clostridium difficile 0.994 | Collinsella aerofaciens 1.01 | Coprococcus comes 1.03 | Escherichia coli ED1a 1.01 | Escherichia coli IAI1 0.989 | Eubacterium rectale 1 | [3] 1.02 | Lactobacillus gasseri 1.01 | Lactobacillus paracasei 1 | Odoribacter splanchnicus 0.992 | [4] 0.983 | Parabacteroides merdae 1.01

C=C(C)CN(CC)c1c([N+](=O)[O-])cc(C(F)(F)F)cc1[N+](=O)[O-]
inactive: Akkermansia muciniphila 0.843 | Bacteroides caccae 1.02 | Bacteroides clarus 0.965 | Bacteroides dorei 1.02 | Bacteroides stercoris 0.926 | [1] 0.998 | Bacteroides uniformis 0.968 | [2] 0.933 | Clostridium difficile 1.04 | Collinsella aerofaciens 1 | Coprococcus comes 0.985 | Escherichia coli ED1a 0.921 | Escherichia coli IAI1 0.968 | Eubacterium rectale 0.921 | [3] 0.912 | Lactobacillus gasseri 1.03 | Lactobacillus paracasei 1.14 | Odoribacter splanchnicus 1.01 | [4] 1.02 | Parabacteroides merdae 1.01

COP(=O)(OC)C(O)C(Cl)(Cl)Cl (stereo not given)
inactive: Akkermansia muciniphila 0.955 | Bacteroides caccae 1.04 | Bacteroides clarus 1.01 | Bacteroides dorei 1 | Bacteroides stercoris 1.01 | [1] 1.01 | Bacteroides uniformis 1.02 | [2] 1.02 | Clostridium difficile 1 | Collinsella aerofaciens 1.01 | Coprococcus comes 1.03 | Escherichia coli ED1a 1.02 | Escherichia coli IAI1 1.01 | Eubacterium rectale 1.08 | [3] 0.973 | Lactobacillus gasseri 1 | Lactobacillus paracasei 1.02 | Odoribacter splanchnicus 0.965 | [4] 1.04 | Parabacteroides merdae 1
